PLCb3 inh = human PLC-beta3 inhibitors, primary screen, biochemical, fluorescence | 370,000 tested, 0.18% active | AID 720704, 2013 | Purified PLC-beta3, fluorogenic substrate | inhibition, % at 12.2 µM | 1-phosphatidylinositol 4,5-bisphosphate phosphodiesterase beta-3 (Homo sapiens), Q01970; in the data active = inhibition above about 11%;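 note: 0% = median of compound wells on plate and 100% = full blocker control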
ADAM17 inh = ADAM17 inhibitors, primary screen, biochemical, QFRET | recombinant ADAM17, EDANS/DABCYL FRET peptide cleavage | inhibition, % at 6.95 µM | 370,000 tested, 0.83% active;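 active = inhibition above the mean of compounds lying between control limits plus 3 SD, set per campaign, cut at about 8.5% in these data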;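 note: 0% = DMSO-only wells as the low control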
PLCg1 inh = PLC-gamma1 enzyme inhibitors, primary screen, biochemical, fluorescence, purified enzyme | inhibition, % at 12.2 µM | 1-phosphatidylinositol 4,5-bisphosphate phosphodiesterase gamma-1 (Homo sapiens), P19174 | fluorogenic substrate | 370,000 tested, 0.84% active | AID 720700, 2013
ADAM10 inh = human ADAM10 inhibitors, primary screen, biochemical, QFRET, HTS; Disintegrin and metalloproteinase domain-containing protein 10 (Homo sapiens), O14672; recombinant ADAM10, EDANS/DABCYL FRET peptide cleavage, 3 h; inhibition, % at 7 µM; 370,000 tested, 0.62% active; AID 720582, 2013;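 active = inhibition above a per-campaign cutoff equal to the mean of compounds falling between control-based bounds plus 3 SD, cut at about 20% in these data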;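 note: 0% = DMSO wells while the 100% control is not disclosed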
proKLK7 act = proKLK7 zymogen activators, primary screen, biochemical, fluorescence intensity; Kallikrein-7 (Homo sapiens), P49862; purified proKLK7, EDANS-DABCYL substrate fluorescence; 100% is mature enzyme control, 0% vehicle; activation, % at 7 µM; 370,000 tested, 0.9% active; AID 652039, 2013;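 active = activation above the mean of all tested compounds plus 3 SD, computed per campaign excluding outliers beyond control limits, cut at about 13% in these data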
Target sequence (P49862 whole entry, looked up): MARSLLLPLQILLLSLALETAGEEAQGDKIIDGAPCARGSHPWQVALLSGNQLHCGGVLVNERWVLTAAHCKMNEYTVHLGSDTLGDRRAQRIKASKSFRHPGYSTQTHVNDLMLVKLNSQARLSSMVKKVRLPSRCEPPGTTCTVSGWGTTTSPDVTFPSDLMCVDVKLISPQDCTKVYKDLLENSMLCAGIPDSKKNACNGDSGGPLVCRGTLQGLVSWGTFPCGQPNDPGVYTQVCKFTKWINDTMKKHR
PLCg1 ctr = PLC-gamma1 enzyme inhibitors, counter-screen for PLC-beta3 inhibitor project, biochemical, fluorescence; inhibition, % at 12.3 µM; 3,300 tested, 3.1% active; purified PLC-gamma1, fluorogenic substrate; shares compounds with PLCg1 inh
PLCbeta3 conf = PLC-beta3 inhibitor confirmation, biochemical, fluorescence, purified enzyme; shares compounds with PLCg1 inh; fluorogenic substrate fluorescence; inhibition, % at 12.3 µM; 3,300 tested, 1% active; in the data active = inhibition above about 11%
An asterisk follows results filed as active. Shown are actives, neighbours in structure and some others; about 2.9% of the full set was active somewhere. Cut-off read from the data, not from the text of the source, unless noted: active = inhibition above about 9.5%; inactive = the rest.

Results for CCOC(=O)c1cc(S(=O)(=O)Nc2ccc(F)cc2F)cn1C ?
PLCb3 inh: -6; ADAM17 inh: -3; PLCg1 inh: 1; ADAM10 inh: 0; proKLK7 act: 0

Results for COc1cccc2cc(C(=O)c3ccccc3)oc12 ?
PLCb3 inh: -1; ADAM17 inh: -2; PLCg1 inh: 2; ADAM10 inh: -2; proKLK7 act: -1

Results for CCN1C(=O)c2cccc3c(S(=O)(=O)Nc4ncccc4C)ccc1c23 ?
PLCb3 inh: -226; ADAM17 inh: -11; PLCg1 inh: -218; ADAM10 inh: -43; proKLK7 act: 5

How did COc1ccc(CC2(CO)CCN(Cc3nc(C(C)C)cs3)CC2)cc1 do in these assays?
PLCb3 inh: 7; ADAM17 inh: 7; PLCg1 inh: 13*; ADAM10 inh: 11; proKLK7 act: 0; PLCg1 ctr: -6; PLCbeta3 conf: -1

What do the screens show for `COc1ccc2sc(C)nc2c1NC(C)=O`?
PLCb3 inh: 5; ADAM17 inh: 3; PLCg1 inh: 12*; ADAM10 inh: 2; proKLK7 act: -1; PLCg1 ctr: -1; PLCbeta3 conf: 4

How did O=C(O)c1ccc(Cl)cc1NC(=O)C1CCCO1 (stereo not drawn) do in these assays?
PLCb3 inh: 12*; ADAM17 inh: 1; PLCg1 inh: 2; ADAM10 inh: 3; proKLK7 act: -1; PLCg1 ctr: -6; PLCbeta3 conf: -6

Results for CN1CCN(Cc2cc(=O)oc3cc4c(cc23)CCC4)CC1 ?
PLCb3 inh: -5; ADAM17 inh: -7; PLCg1 inh: -6; ADAM10 inh: -37; proKLK7 act: 1

Results for O=C(Cc1ccc(F)cc1)Nc1ccc(F)c([N+](=O)[O-])c1 ?
PLCb3 inh: 4; ADAM17 inh: 5; PLCg1 inh: 9.8*; ADAM10 inh: 12; proKLK7 act: 0; PLCg1 ctr: -2; PLCbeta3 conf: 2

Results for Cc1ccc(S(=O)(=O)NN2C(=O)c3ccccc3NC2c2ccccc2O)cc1 (stereo not drawn) ?
PLCb3 inh: -46; ADAM17 inh: -17; PLCg1 inh: -42; ADAM10 inh: -53; proKLK7 act: 3

Results for CCCCCCCCN1C(=O)[C@H](CC(=O)N2CCCC2)C[C@@]2(C(=O)OCC)CCCC=C12 ?
PLCb3 inh: -4; ADAM17 inh: 0; PLCg1 inh: -1; ADAM10 inh: -14; proKLK7 act: 0

What do the screens show for `CCNC(=O)N(C)c1c(CC)nc2ccc(C(=O)N3CCN(C(C)=O)CC3)cn12`?
PLCb3 inh: -3; ADAM17 inh: -2; PLCg1 inh: -2; ADAM10 inh: -2; proKLK7 act: 1

How did CCOc1ccc(Cl)cc1S(=O)(=O)N1CCN(c2ccc(C)c(C)c2)CC1 do in these assays?
PLCb3 inh: 2; ADAM17 inh: 0; PLCg1 inh: 10*; ADAM10 inh: -4; proKLK7 act: -1; PLCg1 ctr: -8; PLCbeta3 conf: -3

Results for O=c1c(Cl)c(NCC2CCCO2)cnn1C12CC3CC(CC(C3)C1)C2 (stereo not drawn) ?
PLCb3 inh: -1; ADAM17 inh: -2; PLCg1 inh: 12*; ADAM10 inh: 3; proKLK7 act: -1; PLCg1 ctr: -7; PLCbeta3 conf: -2

Results for CCn1c(CSc2nc3ccccc3s2)n[nH]c1=S ?
PLCb3 inh: 4; ADAM17 inh: 3; PLCg1 inh: 5; ADAM10 inh: 11; proKLK7 act: 0

Results for COc1cccc(NC(=O)C2(C)CCN2C(=O)Cc2ccc(C(C)C)cc2)c1 (stereo not drawn) ?
PLCb3 inh: 2; ADAM17 inh: 2; PLCg1 inh: 4; ADAM10 inh: 5; proKLK7 act: 0

What do the screens show for `Cc1ccc(-c2nnn(CC(=O)N3CCCCC3)n2)c(-n2cnnn2)c1`?
PLCb3 inh: 12*; ADAM17 inh: 3; PLCg1 inh: 8; ADAM10 inh: 5; proKLK7 act: -1; PLCg1 ctr: -3; PLCbeta3 conf: 1

Results for Cc1cc(N2CCNC[C@H]2C)ccc1N1CCN(Cc2ccccc2)[C@@H](C)C1 ?
PLCb3 inh: 0; ADAM17 inh: -5; PLCg1 inh: -1; ADAM10 inh: -10; proKLK7 act: -1

How did CCc1cc2c(nc1CC)CCCN2Cc1ccc(Br)cc1 do in these assays?
PLCb3 inh: -126; ADAM17 inh: -29; PLCg1 inh: -99; ADAM10 inh: -91; proKLK7 act: -1

How did COc1ccc2c(c1OC)C(=O)OC2C/C(=N\NC(N)=O)c1ccccc1 (stereo not drawn) do in these assays?
PLCb3 inh: 0; ADAM17 inh: -1; PLCg1 inh: -5; ADAM10 inh: -7; proKLK7 act: 1

What do the screens show for `O=C(Nc1nnc([C@H]2C[C@H](O)[C@@H](CO)O2)s1)NC(c1ccccc1)c1ccccc1`?
PLCb3 inh: 3; ADAM17 inh: 7; PLCg1 inh: 12*; ADAM10 inh: -3; proKLK7 act: 0; PLCg1 ctr: -8; PLCbeta3 conf: -4

Results for CCOC(=O)N1C(=O)C2(CCCCC2)N(c2ccccc2Cl)C1=S ?
PLCb3 inh: 2; ADAM17 inh: 6; PLCg1 inh: 11*; ADAM10 inh: 7; proKLK7 act: 0; PLCg1 ctr: -2; PLCbeta3 conf: 1

How did Cc1ccc(C(=O)Oc2coc(CSc3ncccn3)cc2=O)cc1[N+](=O)[O-] do in these assays?
PLCb3 inh: 6; ADAM17 inh: 1; PLCg1 inh: 6; ADAM10 inh: 14

Results for Cc1ccc(-c2c[n+](CC(=O)Nc3nc(-c4ccccc4)cs3)c3n2CCC3)cc1 ?
PLCb3 inh: 11*; ADAM17 inh: 6; PLCg1 inh: 12*; ADAM10 inh: 6; proKLK7 act: 0; PLCg1 ctr: 4; PLCbeta3 conf: 3

What do the screens show for `COC(=O)[C@]12C[C@H](CC(=O)N3CCCC3)C(=O)N(CCC3=CCCCC3)C1=C[C@H](C1CCCC1)O[C@@H]2C`?
PLCb3 inh: 1; ADAM17 inh: -5; PLCg1 inh: 11*; ADAM10 inh: -5; proKLK7 act: 0; PLCg1 ctr: -3; PLCbeta3 conf: 0
